From PubChem
hNpr1 antagonist: blocks ANP-stimulated signaling of human Npr1 receptor. HEK293 hNpr1 GloSensor cGMP, ANP-stimulated luminescence. Potency, µM (highest dose often 46.3 µM), for inactives: at the top dose activity change, negative = inhibition, hits mostly inhibitors. 76,000 tested, 1.6% active. AID 1347048; calls by dose curve; note: nearly all actives have a fitted effect of over 60% in size
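Compound pre-incubated 30 min at room temperature on GloSensor-loaded HEK293 cells stably carrying hNpr1 and the pGS-40F cGMP biosensor. Stimulation uses hNppA at 0.1 nM final; luminescence is taken at baseline and 20 min post-agonist.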
3T3 cytotox: kills NIH 3T3 cells; NIH 3T3 viability, CellTiter-Glo ATP luminescence, 48-72 h; Potency, µM (top dose mostly 96.7 µM), without a hit: at the top dose activity change, negative = cytotoxicity, most hits filed as inhibitors; 94,000 tested, 4.3% active; AID 1345082; note: nearly all actives have a fitted effect of over 55% in size
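Mouse fibroblast NIH 3T3 cells, 400 per well, received compound via pintool and were incubated for 48 or 72 hr prior to CellTiter-Glo ATP luminescence measurement.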
HEK cytotox: cytotoxic compounds in HEK 293 cells; Potency, µM (series often up to 115 µM), for inactives: at the highest dose activity change, negative = cytotoxicity, most hits filed as inhibitors; HEK 293 viability, ATP luminescence (CellTiter-Glo), 48-72 h; 94,000 tested, 6.6% active; AID 1345083; note: nearly all actives have a fitted effect of over 60% in size
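Luminescence from cellular ATP, measured with CellTiter-Glo, indicates HEK 293 viability. Cells plated at 250 cells/well are treated with compound for 48 or 72 hr at 37 degree Celsius before reagent addition.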
Luciferase inh: inhibitors of firefly (Photinus pyralis) luciferase | P08659 | purified P. pyralis luciferase, luminescence, biochemical | Potency, µM (doses to about 115 µM), hits mostly inhibitors | 76,000 tested, 2.5% active; note: nearly all actives have a fitted effect of over 65% in size
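Biochemical qHTS: compound (6-point titration) added to 10uM D-luciferin plus 10uM ATP in Tris acetate pH 7.5 buffer with Mg, Tween-20 and BSA, then purified enzyme at 10nM; light output imaged.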
The depositor's hits bear a star; i = inactive; ? = inconclusive; · = not tested or not shown; ! = not confirmed by another sample; [ ] = dose if it differs, or a comment. Sampled rows, rich in hits. Any-hit rate of the full collection: about 11%. Unless noted, calls come from the whole dose curve; as a rule, active = well fitted curve in the direction sought with a large enough effect; inconclusive = small, poorly fitted or top-dose-only effect, or another doubt; inactive = no such curve, though single readings can be large; an effect the other way counts as inactive or inconclusive. % is set by controls: 0 for no effect and ±100 for the full control effect; potency is the fitted concentration of half-maximal effect.

SMILES	hNpr1 antagonist	3T3 cytotox	HEK cytotox	Luciferase inh
O=c1c2nc(N3CCC(c4ccccc4)CC3)ccc2ncn1Cc1ccccn1	5%[70.6 µM]	-28%[138 µM]	?	63µM*
COCc1cc(=O)n(CC(=O)NCc2cccc(OC)c2)c(N2CCOCC2)n1	0%	-4%	0%	i
Cn1ncc2c(N3CCN(S(N)(=O)=O)CC3)nc(-c3cccnc3)nc21	5%	40µM*	?	i
O=C(C1CCCN1C(=O)c1cccc(Cl)c1)N1CCC(N2Cc3cccn3C2=O)CC1 (configuration not stated)	·	?	-31%	·
CN(C)c1cccc(-c2cnc3[nH]cc(CC(=O)NCc4cccnc4)c3c2)c1	-10%[70.6 µM]	?	?	?
COCCOc1ccc2c(n1)CCN(C(=O)c1cccc(OC)c1OC)C2	0%	3%	8%	i
O=C(NCCCc1ccccc1)c1nc2sccn2c1-c1ccc(F)cc1	·	?	100µM*	·
CC(C)NC(=O)c1cc(-c2ccc(S(C)(=O)=O)cc2)nc2c1cnn2C	·	-21%	-7%	·
CC(C)NC(=O)C1CCC(=O)N1C1CCN(C(=O)C2CCC2)CC1 (configuration not stated)	·	-23%	-16%	·
O=C(Nc1cccs1)N1CCNc2cnc(Nc3cccc(C(F)(F)F)c3)nc2C1	-5%[70.6 µM]	79µM*	79µM*	i
CC(=O)NC1(C)CCN(Cc2ccc(-c3cccc(F)c3)cc2)C1 (configuration not stated)	-15%[70.6 µM]	89µM*	?	i
CC(C)NC(=O)c1ccnc(-c2nnc3ccc(Nc4ccccc4)nn23)c1	2%[70.6 µM]	?	?	i
COc1cccc(CNC(=O)c2cnc3cc(C)nn3c2)c1	·	-16%[138 µM]	-8%[172 µM]	·
COc1ccc(Cl)cc1-c1ccc2c(c1)C(=O)N1CCN(C(=O)c3ccccc3)C[C@@H]1C(=O)N2	2%	?	28µM*	i
CN(C)CCNC(=O)c1nc(-c2cccc(N3CCOCC3)c2)cc2c1ccn2C	3%[70.6 µM]	?	?	i
Cc1noc(-c2nc(-c3cccc(Br)c3)no2)n1	-15%	0%	?	?
Cc1cccc(C(=O)N2CCC(OC3CCN(C)CC3)CC2)c1	-1%	-23%	-12%	i
COc1cccc(CC(=O)N2CCCn3nc(C)c(-c4ccccc4C(C)C)c32)c1	?	?	?	i
Cc1cnc(C2CC2)n1CCNC(=O)CC1CCCC1	·	-20%	-1%	·
CC(CCC(=O)N1CCn2nc(Cc3ccccc3)cc2C1)N1CCCC1 (configuration not stated)	-3%	-25%	-21%	i
COc1ccc(C(=O)N2CCC[C@H]2c2nc(-c3ccc(OC)cc3)no2)cc1	1%	-22%	?	i
Cc1cc(C)cc(-c2ccc(CN3CCCC3C(=O)NCCc3ccccc3)cc2)c1 (configuration not stated)	·	32µM*	40µM*	·
Cn1ncc2c(C(=O)NCC(F)F)cc(-c3ccc(Cl)cc3)nc21	·	?	45µM*	·
O=C(O)CCC(=O)N1CCC2(CC1)Cc1ccccc1N(C(=O)c1ccc(Cl)cc1)C2	·	32µM*	i	·
O=C(COc1ccc(F)cc1)N1CC(CNC(=O)N2CCCC2)C2(CCOCC2)C1 (configuration not stated)	·	-18%	-8%	·
SMILES	hNpr1 antagonist	3T3 cytotox	HEK cytotox	Luciferase inh
O=c1[nH]c(C2CCCN(Cc3ccccc3)C2)nn1-c1ccccc1 (configuration not stated)	16%[70.6 µM]	89µM*	100µM*	i
O=C(Nc1nccs1)c1ccc2c(c1)OCCN(C1CCC1)C2	-3%[70.6 µM]	?	?	22µM*
CC[C@H](O)[C@@H]1N(C(=O)c2csc(-c3cccs3)n2)C2CCC1(O)CC2	·	-17%	?	·
COc1ccc(CCC(=O)N2CCC(Cc3nc(C4CCOCC4)no3)CC2)cc1	6%	-25%	?	i
O=C(Cc1ccc(F)cc1)NCCNC(=O)c1cccc(-c2ccc(C(F)(F)F)cc2)c1	·	-27%	28µM*	·
O=C(C1CCCC1)N1CCN(c2ccc3nnc(C4CC4)n3n2)CC1	·	-22%[138 µM]	-4%[172 µM]	·
Cc1cccc(C)c1-c1nc(C(=O)NCCc2ccc(Cl)cc2)n2ccccc12	-5%	-27%	50µM*	i
COc1ccc(CNC(=O)c2cc(-c3ccc(C(F)(F)F)cc3)nc3c2cnn3C)cc1	·	?	-32%	·
COc1ccc(N2CCN(c3nc(C(=O)NCc4ccc(F)cc4F)cs3)CC2)cc1	?	?	35µM*	i
COc1ccc2nc([C@H]3CCN(C4CCCCC4)C3)[nH]c2c1	?	?	?	14µM*
COC(=O)CNC(=O)c1cc(-c2ccc(Cl)nc2)nc2c1cnn2C	·	32µM*	-4%	·
O=C(c1cccc2c1CCN2C(=O)Nc1ccccc1)N1CCN(c2ccccc2)CC1	-24%	-17%	?	28µM*
COc1cccc(CN2CC[C@H](c3nc4cc(Cl)ccc4o3)C2)c1	-1%[70.6 µM]	89µM*	?	?
CC1=C[C@@H](CNC(=O)C(C)C)[C@H](C(C)C)C[C@H]1Cc1nc2ncccc2[nH]1	-5%[70.6 µM]	?	-23%[172 µM]	i
O=C1CC(c2ccccc2)N(C(=O)CNC(=O)Nc2ccccc2)CCCCCN1 (configuration not stated)	0%	-11%	-16%	i
COc1cccc(-c2ccc(CN3CCCC(NC(=O)c4ccc(F)cc4)C3)cc2)c1 (configuration not stated)	·	32µM*	11µM*	·
Cc1ccccc1CN1Cc2nc(-c3cncnc3)ccc2OCC1=O	-11%[70.6 µM]	100µM*	?	i
OC[C@H]1CCN(Cc2ccc(-c3cccc(Cl)c3Cl)o2)C[C@@H]1O	10µM*	-20%	?	?
Cn1cccc1C(=O)NCC1Cn2cccc2C(=O)N1Cc1cccnc1 (configuration not stated)	·	-29%	-17%	·
COCC1CN(C2CCC2)CC12CCN(C(=O)Cc1cccc(OC)c1)CC2 (configuration not stated)	-15%	?	?	i
CCOC(=O)[C@@H]1CN(C(=O)CC(C)C)[C@H]2c3cccc(C)c3O[C@@H]12	·	?	-4%	·
O=C(C1CCCN1C(=O)Nc1ccc(Cl)cc1)N1CCC(N2Cc3ccccc3C2=O)CC1 (configuration not stated)	·	?	-32%	·
CNC(=O)[C@@H]1CCCN1c1nccc(Nc2ccccc2OC)n1	·	-7%[138 µM]	-14%[172 µM]	·
